MARV entry inh – blocks Marburg virus binding to or entry into cells; Marburg virus pseudotyped entry inhibition, cell reporter; Potency, µM (doses to about 37.8 µM), most hits filed as inhibitors; 1.8% of 300,000 active; AID 540276; calls by dose curve; tested in HEK293 cells
HCMV antiviral – inhibitors of human cytomegalovirus; activity change, negative = inhibition, % at 57.5 µM; HFF cells, HCMV-luciferase reporter, 72 h; stronger effect = lower value; 4.5% of 410,000 active; in the data active means activity change below about -60%; inconclusive means no clear call, values can overlap the other calls; inactive means above about -39%
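Two-dose cell screen: HFF monolayers treated with compounds and infected with luciferase-expressing HCMV at 1 PFU/cell, 72 h at 37C, then lysed for luciferase measurement.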
HCV inhibitor – blocks hepatitis C virus; 3.4% of 340,000 active; AID 651820; Potency, µM (titrated, usually from 41.8 µM), most hits filed as inhibitors; Huh7.5.1 HCVcc-Cre infection, luciferase reporter, 44 h; active means well fitted inhibition curve with a large enough effect; inconclusive means small, poorly fitted or top-dose-only effect, or another doubt; inactive means no such curve, though single readings can be large or run the other way
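1,000 cells/well; 4 h culture; + compound; + HCVcc-Cre (~0.5 moi); 44 h; luciferase substrate, RT 15 min; read 15 sec.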
Lassa entry inh – inhibitors of Lassa virus binding or cell entry; Lassa virus pseudotype entry inhibition, cell reporter; Potency, µM (titrated, usually from 37.9 µM), hits mostly inhibitors; 1.2% of 300,000 active; calls by dose curve; tested in HEK293 cells; further: nearly all actives have a fitted effect of over 50% in size
FMDV inh – antivirals against foot and mouth disease virus; AID 1159524; FMDV antiviral cell-based qHTS; 1.2% of 410,000 active; Potency, µM (top dose mostly 57.9 µM), hits mostly inhibitors; calls by dose curve; tested in HEK293T cells; further: read-out not given here; nearly all actives have a fitted effect of over 45% in size
Large screens that a line does not name were inactive; ! = not confirmed by another sample. In the library only some 7.9% were active in any assay of this set; here they are far more common.

N#CC(c1ccccc1O)N1N=C(c2ccccc2)CC1c1ccccc1 (stereo not given)	HCMV antiviral -61, HCV inhibitor inconclusive (no result: MARV entry inh, Lassa entry inh)
COCC(=O)N1CCC[C@@]2(CCN(C(=O)Nc3cccc(C#N)c3)C2)C1	none (no result: MARV entry inh, HCMV antiviral, HCV inhibitor, Lassa entry inh)
CCOC(=O)CC(=O)CSc1nc(CC)c(C)cc1C#N	MARV entry inh inconclusive, HCMV antiviral -89
O=C(c1ccc(S(=O)(=O)c2ccccc2Cl)c([N+](=O)[O-])c1)N1CCCCCC1	MARV entry inh inconclusive, HCMV antiviral -65, HCV inhibitor inconclusive, FMDV inh inconclusive
O=C(N/N=C/c1cccc2ccccc12)C(=O)N1CCCC1	HCMV antiviral -71.2
COc1cc2c(cc1OC)C(c1ccccc1O)NCC2 (stereo not given)	none (no result: MARV entry inh, Lassa entry inh)
CC12CCC(C)(O1)C1C(=O)N(c3nccs3)C(=O)C12 (stereo not given)	none
C=CCn1c(NCc2cc(Cl)ccc2O)nc2ccccc21	MARV entry inh inconclusive, HCV inhibitor inconclusive, Lassa entry inh inconclusive
CCCCCCCCCCCCCCCC[N+](C)(C)CCN(Cc1ccc(OC)cc1)c1ncccn1	HCV inhibitor 2.8µM, FMDV inh 28µM (no result: MARV entry inh, HCMV antiviral, Lassa entry inh)
CNC(=O)NC(=O)CN1C=NC2SC(c3ccccc3)C=C2C1=O (stereo not given)	none (no result: HCMV antiviral, HCV inhibitor, Lassa entry inh, FMDV inh)
Oc1ccc(C[C@@H](CN2CCC[C@@H]2CN2C(=S)NC[C@@H]2Cc2ccccc2)N2C[C@H](Cc3ccccc3)N(CCc3ccccc3)C2=S)cc1	none (no result: MARV entry inh, HCV inhibitor, Lassa entry inh)
Cc1ccc(-n2c(SCC(=O)Nc3cc(C)on3)nc3c([nH]c4ccccc43)c2=O)cc1	HCMV antiviral -70.0, HCV inhibitor inconclusive (no result: Lassa entry inh)
COc1ccc(S(=O)(=O)CC(=O)c2cc(C)c(O)c(C)c2)cc1	none (no result: MARV entry inh, Lassa entry inh)
CCN(CC)C(=O)c1ccc(-c2nnc(OC)c3ccccc23)cc1	HCMV antiviral -66
O=C(C[C@H]1C[C@H](C(=O)N2CCCCC2)[C@@]2(CCc3ccccc3)c3[nH]c4ccc(Cl)cc4c3CCN2C1=O)NCCC1=CCCCC1	none (no result: MARV entry inh, Lassa entry inh)
CCN(CC)CCCNc1cc(C)nc2cc(-c3cccs3)nn12	MARV entry inh 18µM, HCV inhibitor inconclusive
CCOC(=O)c1c(-c2ccco2)csc1NC(=O)CSc1nnc(N)s1	HCV inhibitor 11.2µM
COc1cccc(-c2ncc3ccccc3c2COC(=O)c2ccc(C(F)(F)F)cc2)c1	none (no result: MARV entry inh, Lassa entry inh)
C[C@H](O)[C@@H]1CN2CCc3c([nH]c4ccc(-c5ccc6c(c5)OCO6)cc34)[C@@H]2C[C@@H]1N(C)C(=O)Nc1ccc(F)cc1	HCMV antiviral -102, FMDV inh inconclusive (no result: MARV entry inh, HCV inhibitor, Lassa entry inh)
COC(=O)C/C=C\[C@@H](C)[C@@H](/C=N\OC[C@@H](O)COCc1ccco1)OC	none (no result: HCMV antiviral, HCV inhibitor, Lassa entry inh, FMDV inh)
CCCCn1c(N)c(N(CCOC)C(=O)CN(C)CC(=O)Nc2ccc(Cl)c(Cl)c2)c(=O)[nH]c1=O	HCV inhibitor inconclusive (no result: MARV entry inh, Lassa entry inh)
O=c1[nH]c2cc([N+](=O)[O-])ccc2c2ccccc12	none
CCCC/C(O)=C1\C(=O)CCCC1=NCCc1c(C)[nH]c2ccc(OC)cc12	MARV entry inh 8.9µM, Lassa entry inh inconclusive
CC(C)c1ccc(OCc2nc(-c3ccccn3)no2)c(Br)c1	MARV entry inh inconclusive, HCV inhibitor 13µM, Lassa entry inh inconclusive
COc1cc(/C=C2\SC(=O)N(Cc3ccc(Cl)cc3)C2=O)cc([N+](=O)[O-])c1O	MARV entry inh inconclusive, Lassa entry inh inconclusive, FMDV inh inconclusive
Oc1ccc(C[C@H]2CNC(=S)N2CC2CCCN2C[C@H](Cc2ccccc2)N2C[C@H](Cc3ccc(O)cc3)N(CCc3ccccc3)C2=S)cc1 (stereo not given in full)	HCMV antiviral inconclusive, HCV inhibitor 2.24µM (no result: MARV entry inh, Lassa entry inh)
O=C(CCS(=O)(=O)c1ccc(Br)cc1)N1CCN(c2ccc(F)cc2)CC1	HCMV antiviral -65 (no result: MARV entry inh, Lassa entry inh)
Cc1ccc2c(c1)-c1cc(C)nn1C(c1sccc1C)N2 (stereo not given)	HCMV antiviral inconclusive, HCV inhibitor 3.98µM
COc1cc(/C=C/c2ccc3cccc(O)c3n2)cc(OC)c1OC	MARV entry inh inconclusive, HCMV antiviral -94.4, HCV inhibitor inconclusive, Lassa entry inh inconclusive
C/C(=N\NC(=S)Nc1c(C)cccc1C)c1ccc(OC(F)F)cc1	MARV entry inh inconclusive, HCMV antiviral -86, HCV inhibitor inconclusive, Lassa entry inh inconclusive
CCOC(=O)N1CCN(S(=O)(=O)c2ccc(C)c([N+](=O)[O-])c2)CC1	MARV entry inh inconclusive, HCMV antiviral -62.0
CC1CCN(CCCn2c(SCC(=O)Nc3ccccc3Cl)nc3ccccc3c2=O)CC1	MARV entry inh inconclusive, HCV inhibitor 11.2µM, Lassa entry inh 6.31µM
CC(C)[C@H](NC(=O)c1ccccc1Cl)C(=O)Nc1nc(-c2ccccn2)cs1	MARV entry inh inconclusive, HCMV antiviral -82.7, HCV inhibitor inconclusive, Lassa entry inh inconclusive, FMDV inh inconclusive
CC(C)CCNC(=O)C1CCC(Cn2c(=O)c3sccc3n(CC(=O)NC(C)C)c2=O)CC1 (stereo not given)	none (no result: MARV entry inh, HCV inhibitor)
Cc1ccc(-c2ccc(CN3C(C(C)C)C(=O)N(Cc4cn(CCC5OCCO5)nn4)CCS3(=O)=O)cc2)c(C)c1 (stereo not given)	Lassa entry inh inconclusive (no result: MARV entry inh, HCV inhibitor)
CC(=O)c1c(C)[nH]c(C(=O)Nc2cccc(S(=O)(=O)N(C)c3ccccc3)c2)c1C	MARV entry inh 13µM, HCV inhibitor 25µM, Lassa entry inh inconclusive
Cc1ccc(-c2nc(CN(C)Cc3cccc4cnccc34)c(C)o2)s1	HCMV antiviral -67, HCV inhibitor inconclusive, FMDV inh inconclusive (no result: MARV entry inh, Lassa entry inh)
O=C(NCCc1ccncc1)Nc1cccc(Cl)c1	none
COc1ccc(/C=C/C(=O)NCc2cn(C)nc2C)cc1COc1ccc(Cl)cc1Br	MARV entry inh inconclusive, HCV inhibitor inconclusive, Lassa entry inh inconclusive
C#CC[N+]1(CC#Cc2cccc(C)c2)CCCCC1	HCMV antiviral inconclusive
Cc1ccc(OCC(=O)N(C)CC(=O)Nc2ccccc2Cl)c([N+](=O)[O-])n1	MARV entry inh inconclusive, HCMV antiviral -83.7, Lassa entry inh inconclusive
O=C(c1ccccc1)C(CN1CCCCC1)c1ccccc1 (stereo not given)	MARV entry inh inconclusive, HCMV antiviral -68, HCV inhibitor inconclusive, Lassa entry inh inconclusive, FMDV inh 28µM
COc1ccc(CCNC(=O)c2cc(C(=O)c3cc(C)ccc3O)cn(CCc3ccc(OC)cc3)c2=O)cc1	MARV entry inh inconclusive, HCV inhibitor inconclusive, Lassa entry inh 2.8µM
COC(=O)N/N=C/c1cn(CCCOc2ccccc2)c2ccccc12	MARV entry inh 15.8µM, HCV inhibitor inconclusive, Lassa entry inh inconclusive, FMDV inh inconclusive

Screening results as filed in PubChem.
